Shown are actives, neighbours in structure and some others; about 2.2% of the full set was active somewhere.
FUS yeast rescue: qHTS for Suppressors of FUS Proteinopathy: Primary screen using FUS-linked yeast assay; Potency, µM (top dose mostly 76.6 µM), hits mostly activators; S. cerevisiae FUS-expressing, growth rescue, OD600, 24 h; 390,000 compounds, 0.24% hits;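 further: plate controls were DMSO vehicle for no effect and reference control for full effect; nearly all actives have a fitted effect of over 55% in size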
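Yeast expressing FUS under galactose induction, OD 0.005 in 2% galactose medium; compounds in a dilution series, 24 h at 30C. Growth rescue by absorbance at 600 nm; CP55940 positive control, DMSO negative.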
Mito fusion yeast: qHTS Assay for Small Molecule Inhibitors of Mitochondrial Division or Activators of Mitochondrial Fusion; Potency, µM (highest dose often 46.1 µM), for inactives: at the highest dose growth rescue (activation), usual class: activators; AID 485298, 2010; 320,000 compounds, 0.23% hits; S. cerevisiae fusion-defective mutant growth rescue, CellTiterGlo 48 h; further: % of control where 0% means no effect; nearly all actives have a fitted effect of over 45% in size
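Growth-rescue viability read-out: after 48 h at the non-permissive 37C in glycerol/ethanol YPEG, yeast mitochondrial fusion mutants are measured by CellTiterGlo luminescence; compounds (23 nl pinned per well) restoring growth score as division inhibitors or fusion activators.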
Abeta rescue: qHTS for compounds that reverse cellular toxicity of Amyloid beta (A-beta) peptide in yeast: Primary Screen. yeast expressing A-beta42, growth rescue, OD600, 48 h; response scale: 0% DMSO, 100% iron-clioquinol control. Potency, µM (series often up to 46.1 µM), usual class: activators. 410,000 compounds, 0.063% hits; further: nearly all actives have a fitted effect of over 55% in size
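Yeast A-beta toxicity model in growth medium with pinned compounds, 48 h at 30 C; growth read as absorbance at 600 nm. Normalized to FeCl3/clioquinol equimolar mix (positive) and DMSO (negative).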
aSyn yeast inh: qHTS of alpha-syn Inhibitors | Yeast expressing alpha-synuclein, growth rescue, BacTiter-Glo, 24 h | Potency, µM (titrated, usually from 46.1 µM), for the others: top-dose growth rescue (activation), most hits filed as activators | 370,000 compounds, 0.14% hits | AID 652106, 2013; further: % of control where 0% means no effect; nearly all actives have a fitted effect of over 65% in size
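Galactose-induced alpha-syn yeast (OD600=0.02, raffinose-pregrown) + pinned cpd, 24 hr, 30 deg C; growth by BacTiter-Glo luminescence. Growth restoration scores as activation.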
TDP43 rescue: qHTS of TDP-43 Inhibitors. Potency, µM (titrated, usually from 46.1 µM), inactives show at the highest dose growth rescue (activation), actives largely listed as activators. AID 652104, 2013. TDP-43 expressing yeast growth rescue, BacTiter-Glo, 24 h. 410,000 compounds, 1.8% hits; further: % of control where 0% means no effect; nearly all actives have a fitted effect of over 50% in size
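Readout is BacTiter-Glo luminescence of cell growth, so inhibitors register as activators. TDP-43-expressing yeast at OD600=0.02 in galactose medium, after raffinose pregrowth to mid-log, were incubated with compound for 24 hr at 30 deg C.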
Starred values were filed as active, the others as inactive; i = inactive; u = inconclusive; x = no result given; ! = not active in a repeat; [ ] = another dose, or the depositor's remark. The call rests on the fitted dose curve; in most records, active means well fitted curve in the direction sought with a large enough effect; inconclusive means small, poorly fitted or top-dose-only effect, or another doubt; inactive means no such curve, though single readings can be large; an effect the other way counts as inactive or inconclusive. Potency means the concentration at half of the fitted maximal effect.

SMILES	FUS yeast rescue	Mito fusion yeast	Abeta rescue	aSyn yeast inh	TDP43 rescue
CC(=O)c1cccc(OCC(=O)Nc2ccccc2N2CCOCC2)c1	i	9%	i	0%	22µM*
COc1ccc(CNC(=O)c2ccc3c(Cl)c4c(nc3c2)CCCC4)c(OC)c1	i	x	i	x	20µM*
CC1(C)OB(c2cnc(C#N)nc2)OC1(C)C	x	x	x	0%	x
O=C(CSc1nccn1-c1ccc(F)cc1)Nc1ccc(OC(F)(F)F)cc1	i	x	u	x	16µM*
NS(=O)(=O)c1ccc(CCNC(=O)c2ccc3nc(CCc4ccccc4)oc3c2)cc1	i	x	i	x	-15%
Cc1ccc2c(c1)N(S(=O)(=O)c1ccc(CN3C(=O)c4cccnc4C3=O)s1)CCO2	i	1%	i	u	u
CCn1c(/C=C/c2ccccc2F)nc2ccccc2c1=O	i	0%	i	-5%	8.9µM*
COc1cc(NC(=S)NCCCN2CCOCC2)cc(OC)c1OC	i	-4%	i	0%	-6%
O=C(NCCc1csc(-c2ccc(C(F)(F)F)cc2)n1)c1ccccc1Cl	i	x	i	x	u
O=C1CSC(c2ccc(Cl)c(Cl)c2)N1c1nccs1 (stereo not drawn)	i	12%	i	1%[1.84 µM]	14µM*
CCOC(=O)[C@]12CCCCC/C=C\1N(CCc1ccc(Cl)cc1)C(=O)[C@H]2CC(=O)NCCC(C)C	i	x	x	x	x
COc1cccc(/C(=N/O)C2CC2c2ccc(Cl)cc2)c1 (stereo not drawn)	i	4%	i	10%	16µM*
O=C(CSCc1ccc(Cl)cc1)N1CCOCC1	i	1%	i	1%	6%
O=C(NC(=S)NNC(=O)[C@H]1C[C@@H]1c1ccccc1)c1ccc(F)cc1	i	u	u	3.5µM*	10µM*
COC[C@@H]1CCCN1c1ccc2c(c1)O[C@H]1CCN(C1)S2(=O)=O	i	x	x	x	x
COc1cc(OC)c(/C=C/c2cc3ccccc3c[n+]2C)c(OC)c1	x	x	x	-6%	x
COc1ccc(CN(CC2CCC(C(=O)O)CC2)C(=S)Nc2cc(C)ccc2C)cc1 (stereo not drawn)	i	1%	i	10%	22µM*
C/C(=N\NC(=S)NC(C)C)c1ccccc1	i	-23%	11µM*	-9%	23%
O=C(Nc1cc(Cl)cc(Cl)c1)c1cc(S(=O)(=O)NC2CCCC2)ccc1F	i	x	i	x	20µM*
CC(C)(C)OC(=O)N[C@@H](Cc1ccccc1)c1nnc(S(=O)(=O)Cc2cccc(F)c2)o1	i	3%	i	-8%	5µM*
CC[C@@H](C)C(NC(=O)OC(C)(C)C)c1cn([C@@H](CCCCNC(=O)OC(C)(C)C)C(=O)N2CCN(C(=O)OC(C)(C)C)CC2)nn1 (stereo partly drawn)	i	-4%	i	3%	0%
Cc1occc1C(=O)Nc1cccc(Cl)c1Cl	i	-2%	i	-6%	11µM*
CSc1nc2ccccc2n1Cc1cccc(F)c1	i	-4%	i	0%	18µM*
CCSc1nnc(-c2ccncc2)o1	i	-2%	i	-1%	-2%
CCCCC(Sc1nc2cc3c(cc2c(=O)n1CCCC(=O)NCc1ccc2c(c1)OCO2)OCO3)C(=O)OCC (stereo not drawn)	i	x	i	x	-17%
SMILES	FUS yeast rescue	Mito fusion yeast	Abeta rescue	aSyn yeast inh	TDP43 rescue
Cc1cc(I)ccc1Nc1nc(NCCN2CCOCC2)nc(N2CCOCC2)n1	x	x	x	16%	x
Cc1ccccc1OCC(=O)Nc1nnc(SCc2cc(=O)n3cc(Cl)ccc3n2)s1	i	x	i	x	16%
CCCCC(=O)NNC(=S)NC(=O)c1cccc([N+](=O)[O-])c1	i	-4%	i	u	14µM*
COc1cc(-c2nc(C)c(C(C)=O)n2O)ccc1OCC(=O)Nc1ccc(F)cc1	i	-6%	i	-6%	19%
COc1ccc(C(=O)/C(=C\c2sccc2C)c2nc3ccccc3o2)cc1	x	8%	x	x	x
O=C(O)CCc1nc(-c2ccc(Cl)cc2)no1	x	4%	i	12%	14µM*
O=C(c1cc([N+](=O)[O-])ccc1N1CCOCC1)N1CCN(c2ccccc2)CC1	x	-1%	x	x	x
CC(C)(C)c1ccc2c(c1)OC(C(=O)N/N=C\c1ccc(-c3cccc(C(=O)O)c3)o1)CO2 (stereo not drawn)	u	2%	i	0%	3%
CN(C)c1ccc(/C=C/C=C2/C=Cc3ccccc32)cc1	x	x	x	-3%	x
CC(C)Oc1ccc(C(=O)/C(=C\c2cccs2)c2nc3ccccc3o2)cc1	i	10µM*	i	0%	8%
COc1ccc(-n2cc(C(=O)NCCc3ccc(C)cc3)c3ccccc3c2=O)cc1	i	x	i	x	18µM*
O=C(CN1CCN(S(=O)(=O)c2cc(Cl)ccc2Cl)CC1)Nc1cccc(F)c1	i	x	i	9%	35µM*
Cc1ccc(C(C)C)c(OCC(=O)Nc2cccc(-c3nc4ncccc4o3)c2)c1	i	x	i	x	22µM*
CC(C)N(C(=O)[C@H]1C[C@H](CC(=O)NCc2ccco2)C(=O)N2CCc3c([nH]c4ccc(Cl)cc34)[C@]12C)C(C)C	u	x	i	22%	35µM*
COc1cccc(/C=C/c2ccnc3ccccc23)c1OC	x	x	x	-7%	x
CCCCn1nc(NS(=O)(=O)c2cccc3nonc23)c2cc3cccc(C)c3nc21	i	11µM*	i	8%	12%
Cc1sc2ncnc(NCc3cccs3)c2c1C	i	-12%	i	-1%	18µM*
Cn1ccc2c(-c3ccc(C(C)(C)C)cc3)cc3c(c21)C1CCC3O1 (stereo not drawn)	i	x	i	15%	15%
Clc1cccc(CON/C=N/c2ncnc3sccc23)c1	i	-24%	i	-14%	3.5µM*
CCOc1ccc(-n2cc(-c3ccccc3)c3c(NC4CCCC4)ncnc32)cc1	i	x	i	x	u
CC1=C(C(=O)N2CCc3ccccc32)C2(CCC(C)CC2)OC1=O (stereo not drawn)	i	-3%	i	x	13µM*
COc1cc(OC)c(N(C)C(=O)c2c(C)oc3ncnc(N4CCCCC4)c23)cc1Cl	i	x	i	x	6%
CCCCCCC1CCC(C(=O)NC(C(=O)O)C(C)C)CC1 (stereo not drawn)	i	x	i	x	20µM*
COc1ccc2ncc3c(-c4ccccc4)nn(-c4ccc(C)c(C)c4)c3c2c1	i	x	i	x	11%
Cc1cc(S(=O)(=O)Nc2ccc(-c3ccc(N4CCCCCC4)nn3)cc2)c(C)cc1Cl	u	x	i	x	-8%
Cn1c(=NN=Cc2ccccc2OCCO)sc2ccccc21	i	x	i	5%	13µM*
Clc1ccc(N2CCN(Cc3c[nH]c4ncccc34)CC2)cc1	i	7.3µM*!	i	4%	7%

From PubChem BioAssay
